Results: PubChem BioAssay
A number with no mark means an inactive call. The source made the active and inactive calls.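 The calls were made as follows: active = compound that reduces growth-factor-driven endothelial tube area in a mixed cell culture, no cutoff stated; inactive = the rest.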

Assay: inhibition of endothelial tube formation, primary screen, imaging, VEGF stimulated, CD31 staining, tube area, NPC library (AID 1117340)
Conditions: VEGF-stimulated ADSC/ECFC co-culture, at 10 µM, hits give high values

SMILES | tube area decrease
NC1[C@H]2CN(c3nc4c(cc3F)c(=O)c(C(=O)O)cn4-c3ccc(F)cc3F)C[C@@H]12 (some centres undefined) | 26.1%
CCn1c(=O)c2c(nc(C=Cc3ccc(OC)c(OC)c3)n2C)n(CC)c1=O | 14.4%
COc1ccc(CCN(C)CCCC(C#N)(c2cc(OC)c(OC)c(OC)c2)C(C)C)cc1OC (centres undefined) | 6.2%
N[C@@H](CC(=O)O)C(=O)O | -11.9%
C[C@]12CCC(=O)C=C1CC[C@@H]1[C@@H]2CC[C@@]2(C)[C@H]1CC[C@]2(O)C(=O)CO | 5.4%
O=c1[nH]c(=O)n([C@H]2C[C@H](O)[C@@H](CO)O2)cc1Br | 54.6% (active)
CC1=C(CC(=O)O)c2cc(F)ccc2/C1=C\c1ccc(S(C)(=O)=O)cc1 | 7.6%
CCN1CCc2nc(N)oc2CC1 | 1.7%
NC(CO)(CO)CO | -6%
NC(=O)c1cn(Cc2c(F)cccc2F)nn1 | -8.7%
CSc1ccc(C(=O)c2[nH]c(=O)[nH]c2C)cc1 | -15.1%
CC(=O)Oc1cc(C(F)(F)F)ccc1C(=O)O | -1.7%
NC(N)=NCCC[C@H](N)C(=O)O | -23.7%
COC(=O)C1=C(C#N)NC(C)=C(C(=O)OC(C)C)C1c1cccc([N+](=O)[O-])c1 (centres undefined) | 9.9%
CCCCCCCCCCCCCCCCO | -0.9%
O=C1NC(=O)[C@@]2(CCOc3ccc(F)cc32)N1 | -2.4%
COc1cc(C)c(C=CC(C)=CC=CC(C)=CC(=O)O)c(C)c1C | 45.4% (active)
C[N+](C)(C)CCOC(=O)CCC(=O)OCC[N+](C)(C)C | -17.3%
Cc1nc2c([nH]1)c(=O)n(C)c(=O)n2Cc1ccco1 | -13.8%
OCCN1CCN(CC/C=C2/c3ccccc3Sc3ccc(C(F)(F)F)cc32)CC1 | 88.3% (active)

SMILES | tube area decrease
CC(C)(C)c1ccc(C(=O)CCCN2CCC(OC(c3ccccc3)c3ccccc3)CC2)cc1 | 102% (active)
Nc1cc(=O)[nH]c(N)n1 | -14.1%
CC(=O)[C@@]1(O)CC[C@H]2[C@@H]3CCC4=CC(=O)CC[C@]4(C)[C@H]3CC[C@@]21C | -5.3%
COc1cc(C=O)ccc1O | 1.2%
COC(=O)C1=C(C)NC(C)=C(C(=O)OC(C)(C)CN(C)CCC(c2ccccc2)c2ccccc2)C1c1cccc([N+](=O)[O-])c1 (centres undefined) | 90.2% (active)
CCC(=O)c1ccc2c(c1)N(CCCN(C)C)c1ccccc1S2 | 48.9% (active)
COC(=O)C(c1ccccc1Cl)N1CCc2sccc2C1 (centres undefined) | 1.2%
OCCN1CCN(CCCN2c3ccccc3C=Cc3ccccc32)CC1 | 15%
CCNC(=O)N1CCN(CCCC(c2ccc(F)cc2)c2ccc(F)cc2)CC1 | 17.1%
C(=C\c1ccccc1)/CN1CCN(C(c2ccccc2)c2ccccc2)CC1 | 26.3%
Nc1cccc2c1CN(C1CCC(=O)NC1=O)C2=O (centres undefined) | -3.8%
COC(=O)[C@@H](N)Cc1ccc(O)c(O)c1 | 1.4%
CCCCc1ncc(/C=C(\Cc2cccs2)C(=O)O)n1Cc1ccc(C(=O)O)cc1 | -11.7%
O=C(O)CN(CCOCCOCCN(CC(=O)O)CC(=O)O)CC(=O)O | 6.4%
CCCCCCCCCCCCCCC[C@H](O)[C@@H](N)CO | 17.5%
O=C(O)CP(=O)(O)O | -4.7%
N[C@@H](COP(=O)(O)O)C(=O)O | -20.7%
O=S(=O)(O)Oc1ccc(C(c2ccc(OS(=O)(=O)O)cc2)c2ccccn2)cc1 | 11.8%
CCN(CC)CCCN(c1ccccc1)C1Cc2ccccc2C1 | 22.2%
